Values joined by “and” are separate entries in the source; they are usually repeats but may differ in a detail not shown here. Equal entries are not always repeated. Active and inactive are the calls of the source.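 The calls were made as follows, unless noted: active = thallium flux through the channel raised or lowered by more than 3 SD from vehicle-only wells, actives on both sides; inactive = the rest.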

A short description of assay [1]: stimulators of nuclear beta-catenin in C2C12, primary screen, imaging, WNT3A-conditioned medium, mouse C2C12, NPC library (AID 1117326; in the data active = nuclear beta-catenin stimulation mostly above about 4.2%, no sharp cut-off; inactive = mostly below about 10%). The following applies: stronger effect = higher value.
A short description of assay [2]: stimulators of insulin release from INS-1E, primary screen, cell-based, 5 mM glucose, NPC library (AID 1117329;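 active = compound raises insulin release from rat beta cells at 5 mM glucose, no numeric limit stated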). The following applies: rat INS-1E insulin secretion, at 10 µM, stronger effect = higher value.
A short description of assay [3]: growth inhibition of GSK3B-pretreated HCT116 cells – cell-based, CellTiter-Glo, 0.2 to 20 µM (AID 1117336;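 active = compounds lowering colon cancer cell viability after pretreatment blocking the GSK3B kinase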). To be noted: HCT116 viability after GSK3B inhibitor, at 20 µM, stronger effect = higher value.
The nature of assay [4]: inhibition of endothelial tube formation, primary screen, imaging, VEGF stimulated, CD31 staining, tube area, NPC library (AID 1117340;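 active = compound that reduces growth-factor-driven endothelial tube area in a mixed cell culture, no cutoff stated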). The following applies: VEGF-stimulated ADSC/ECFC co-culture, at 10 µM, stronger effect = higher value.
Assay [5] in a line: glucagon-like peptide 1 release enhancers, primary assay, NCI-H716 cell line, NPC library (AID 1117341;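 active = compound raises GLP1 secretion from the human gut endocrine cells, with no numeric limit stated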). To be noted: NCI-H716 cells, at 10 µM, stronger effect = higher value.
Assay [6] in a line: HCT116 colon cancer cell growth inhibition, primary screen, CellTiter-Glo luminescence, NPC library (AID 1117342;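 active = compounds that lower survival of HCT116 colon cancer cells in the luminescence readout, no numeric limit stated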). The following applies: at 20 µM (top of the series).
Assay [7] is described as follows: CellTiter-Glo luminescent readout of SW480 viability loss, NPC library primary (AID 1117343;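 active = compounds that lower viability of the colon cancer cells in the luminescence readout, with no numeric limit stated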). To be noted: CellTiter-Glo luminescence; at 20 µM (top of the series).
Assay [8] is described as follows: decreased DLD-1 cellular survival, CellTiter-Glo luminescent readout, NPC compound collection, primary HTS (AID 1117346;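 active = compounds that lower survival of DLD-1 colon cancer cells in the luminescence readout, no cutoff given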). The following applies: DLD-1 viability, CellTiter-Glo luminescence; at 20 µM (top of the series).
Assay [9] deals with 6-phosphogluconate dehydrogenase, decarboxylating (Homo sapiens) (UniProt P52209). The assay is described as follows: 6PGD enzyme inhibitors, primary screen, biochemical, human, recombinant enzyme, NADPH absorbance (AID 1159550;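 active = at least 20% inhibition of 6-phosphogluconate dehydrogenase activity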). To be noted: recombinant 6PGD, NADPH absorbance 341 nm; at 10 µM; stronger effect = higher value.
Chain of 6-phosphogluconate dehydrogenase, decarboxylating (Homo sapiens) (P52209 whole entry, looked up): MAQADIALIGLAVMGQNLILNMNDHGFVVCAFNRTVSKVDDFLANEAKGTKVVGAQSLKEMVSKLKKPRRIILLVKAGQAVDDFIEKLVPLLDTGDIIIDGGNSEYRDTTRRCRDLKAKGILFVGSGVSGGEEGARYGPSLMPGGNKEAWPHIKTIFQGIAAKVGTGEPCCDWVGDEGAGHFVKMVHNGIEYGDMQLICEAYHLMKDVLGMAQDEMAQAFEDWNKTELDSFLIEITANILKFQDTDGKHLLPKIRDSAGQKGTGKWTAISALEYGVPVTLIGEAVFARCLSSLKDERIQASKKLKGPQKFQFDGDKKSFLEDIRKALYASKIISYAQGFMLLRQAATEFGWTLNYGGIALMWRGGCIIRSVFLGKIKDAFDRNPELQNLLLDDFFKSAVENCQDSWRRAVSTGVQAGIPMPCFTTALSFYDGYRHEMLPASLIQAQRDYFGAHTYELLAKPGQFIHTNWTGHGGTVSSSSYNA
Assay [10] is described as follows: sensitizers of A549 cells to miR-34 induction, primary screen, imaging, A549 dox-inducible miR-34, nuclei and caspase counts (AID 1347080;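 active = compounds whose cell count with miR-34 switched on is under 0.7 times the count with it off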). The following applies: A549 miR-34 inducible, Hoechst nuclei count, 48 h.
A short description of assay [11]: survival rescue of mitochondrial mutant cells in low glucose, primary screen, MELAS cybrids, Rieske KO mouse fibroblasts, CellTiter-Glo (AID 1508586;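 active = mean z-score across replicates of 1.96 or higher in either the MELAS or the Rieske mutant cell line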;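 also: z relative to plate mean and SD of compound and empty wells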).
The target of assay [12] is NAD(+) hydrolase SARM1 (Homo sapiens) (UniProt Q6SZW1). Briefly: SARM1 TIR NADase inhibitors, cell lysate, NAD-Glo luminescence (AID 1508614;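 active = compound whose remaining NAD level is above about 45 nM, limit read from the data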;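 also: higher remaining NAD means stronger inhibition of SARM1 NADase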). The following applies: SAM-TIR HEK293T lysate NADase, at 1 µM, stronger effect = higher value.
Chain of NAD(+) hydrolase SARM1 (Homo sapiens) (Q6SZW1 whole entry, looked up, the tested form may be a part): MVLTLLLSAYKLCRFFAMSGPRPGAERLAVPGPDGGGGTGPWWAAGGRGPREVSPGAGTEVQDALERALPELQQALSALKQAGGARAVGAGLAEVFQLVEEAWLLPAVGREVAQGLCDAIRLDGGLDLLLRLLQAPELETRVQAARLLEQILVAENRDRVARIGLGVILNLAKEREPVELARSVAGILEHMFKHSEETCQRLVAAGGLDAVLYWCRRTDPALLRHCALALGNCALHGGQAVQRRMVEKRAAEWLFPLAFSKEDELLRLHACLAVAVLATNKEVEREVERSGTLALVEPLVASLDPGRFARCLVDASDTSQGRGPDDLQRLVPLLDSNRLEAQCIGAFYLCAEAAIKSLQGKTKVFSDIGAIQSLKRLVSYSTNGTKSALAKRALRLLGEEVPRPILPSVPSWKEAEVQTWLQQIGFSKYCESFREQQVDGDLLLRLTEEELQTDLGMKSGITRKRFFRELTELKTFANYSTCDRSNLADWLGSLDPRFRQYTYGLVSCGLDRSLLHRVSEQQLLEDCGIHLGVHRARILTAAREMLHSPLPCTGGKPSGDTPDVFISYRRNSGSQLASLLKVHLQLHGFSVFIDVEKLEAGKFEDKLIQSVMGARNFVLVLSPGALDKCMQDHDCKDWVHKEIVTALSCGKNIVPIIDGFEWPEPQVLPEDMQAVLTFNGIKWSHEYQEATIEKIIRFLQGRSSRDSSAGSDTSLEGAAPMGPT
For assay [13], the target named is Mitogen-activated protein kinase 7 (Homo sapiens) (UniProt Q13164). Briefly: ERK5 transactivation activators in reporter cells, primary screen, cell-based, HTS (AID 1508626;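 active = luciferase signal above three times the same-plate solvent-only control wells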;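 also: luciferase driven by Gal4-ERK5 fusion binding five Gal4 sites before minimal TATA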). To be noted: HeLa Gal4-ERK5 transactivation, 18 h, at 5 µM, stronger effect = higher value.
Chain of Mitogen-activated protein kinase 7 (Homo sapiens) (Q13164 whole entry, looked up, the tested form may be a part): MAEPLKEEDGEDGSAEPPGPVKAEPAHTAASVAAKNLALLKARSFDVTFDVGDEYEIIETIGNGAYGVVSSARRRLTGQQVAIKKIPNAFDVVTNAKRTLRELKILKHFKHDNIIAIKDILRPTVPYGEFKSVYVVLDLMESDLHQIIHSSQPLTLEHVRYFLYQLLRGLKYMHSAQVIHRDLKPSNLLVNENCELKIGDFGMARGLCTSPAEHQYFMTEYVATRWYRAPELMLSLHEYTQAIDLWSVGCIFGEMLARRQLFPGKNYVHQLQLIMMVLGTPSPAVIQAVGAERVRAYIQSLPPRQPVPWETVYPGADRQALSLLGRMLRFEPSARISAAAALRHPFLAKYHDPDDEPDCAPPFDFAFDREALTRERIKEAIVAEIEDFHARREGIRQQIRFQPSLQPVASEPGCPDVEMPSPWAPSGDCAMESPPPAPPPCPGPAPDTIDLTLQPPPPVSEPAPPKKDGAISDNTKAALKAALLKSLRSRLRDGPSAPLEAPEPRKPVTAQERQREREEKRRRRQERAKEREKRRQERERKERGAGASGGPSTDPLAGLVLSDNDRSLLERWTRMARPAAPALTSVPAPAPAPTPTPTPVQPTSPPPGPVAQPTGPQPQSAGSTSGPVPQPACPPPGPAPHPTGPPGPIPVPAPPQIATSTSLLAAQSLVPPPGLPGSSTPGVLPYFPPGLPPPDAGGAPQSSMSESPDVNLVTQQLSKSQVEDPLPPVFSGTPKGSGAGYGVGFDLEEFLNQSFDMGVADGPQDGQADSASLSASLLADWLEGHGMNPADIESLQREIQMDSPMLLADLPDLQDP
The subject of the next assay is F380Y. The assay is described as follows: modulators of BK channel variants, profiling panel, selectivity assay, cell-based, U2OS BacMam, thallium flux, beta subunits (AID 1259406).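 Also: initial slope of Thallos dye fluorescence rise after thallium is added; log ratio against the mean of 0.3% DMSO vehicle wells on the same plate.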 The following applies: at 30 µM.
Another assay has as its system F380Y/beta2Delta. The assay is described as above. To be noted: at 30 µM.
Assay [14] addresses Calcium-activated potassium channel subunit alpha-1 (Homo sapiens) + Leucine-rich repeat-containing protein 26 (Homo sapiens) (UniProt Q12791+Q2I0M4). Described as above. To be noted: F380Y/Slo1WT/gamma1, at 30 µM.
The subject of another assay is R275C. The description is as above. The following applies: at 30 µM.
The subject of a further assay is R275C/beta1. Described as above. The following applies: at 30 µM.
The next assay relates to R275C/beta2Delta. The assay is described as above. The following applies: at 30 µM.
Assay [15] can be described thus: differential killing of epithelial or mesenchymal cells, primary screen, imaging, PC-3E GFP, TEM4-18 mCherry, co-culture (AID 1345086;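 active = compounds killing one labelled cell type while sparing the other, by normalised counts and ratio limits, not self-fluorescent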;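 as to all read-outs here: cells exposed to compound for 72 h before imaging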;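 as to red/green cell ratio (normalised): normalised mesenchymal count divided by normalised epithelial count so high means epithelial killing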). To be noted: imaging cell counts, at 1 µM; for red/green cell ratio (normalised): actives lie on both sides, counts scaled to control wells, 1 = unselective.
Setting [16] is: MELAS cybrid survival, CellTiter-Glo 48 h, stronger effect = higher value.
Setting [17] is: Rieske KO mouse fibroblast survival, CellTiter-Glo 72 h.
Setting [18] is: measured here: epithelial PC-3E GFP cell survival.
[19] abbreviates: measured here: mesenchymal TEM4-18 mCherry cell survival.

Chain of Calcium-activated potassium channel subunit alpha-1 (Homo sapiens) + Leucine-rich repeat-containing protein 26 (Homo sapiens) (Q2I0M4 whole entry, looked up, one chain of several): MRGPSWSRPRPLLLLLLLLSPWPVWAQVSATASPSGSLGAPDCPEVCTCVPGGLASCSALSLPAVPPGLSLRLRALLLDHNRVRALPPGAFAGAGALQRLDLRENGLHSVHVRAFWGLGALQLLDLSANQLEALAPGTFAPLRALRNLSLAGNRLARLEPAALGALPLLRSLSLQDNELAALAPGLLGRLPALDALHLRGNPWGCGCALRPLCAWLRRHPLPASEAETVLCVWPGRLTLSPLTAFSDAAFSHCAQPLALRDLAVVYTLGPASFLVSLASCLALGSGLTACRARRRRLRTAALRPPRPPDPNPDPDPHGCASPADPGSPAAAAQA

As for `C[C@]12C=CC(=O)C=C1CC[C@@H]1[C@@H]2[C@@H](O)C[C@@]2(C)[C@H]1CC[C@]2(O)C(=O)CO`, the nuclear beta-catenin stimulation in assay [1] (at 10 µM) is -2.6% (inactive); in assay [1] (stimulation, at 2 µM), -0.7%. For the same compound, the insulin secretion stimulation in assay [2] was 1.6% (inactive). Further, the viability decrease in assay [3] was -2.7% (inactive). Also, the tube area decrease in [4] was 11.2% (inactive). Besides, the GLP1 secretion stimulation in assay [5] is -0.5% (inactive). Besides, the inhibition of viability in assay [6] was -3.5% (inactive). The viability decrease (inhibition) in [7] is -1.5% (inactive); in assay [8] it was -18.8% (inactive). Besides, in [9], the inhibition is -5.44% (inactive). The fold change was 0.93 (inactive) and 0.783 (inactive) and 0.847 (inactive) in [10] (stronger effect = lower value, cell number ratio, induced over uninduced); 1.73 and 1.43 and 1.29 in assay [10] (measured here: relative caspase fold change +Dox/-Dox). Moreover, the cell count was 7530 and 6090 and 6580 in [10] (measured here: total cells with miR-34 induction, stronger effect = lower value); 8090 and 7780 and 7760 in assay [10] (measured here: total cells without miR-34 induction). Moreover, the z-score was 0.367 (inactive) and 0.381 (inactive) in assay [11] (setting [16]); -0.0179 and 1.19 in assay [11] (setting [17]). The remaining NAD in [12] is 10 nM (inactive). Also, the luciferase signal in [13] is 84 AU (inactive). Moreover, the log fold change Tl+ flux with F380Y was 0.0238 (inactive); in the assay with F380Y/beta2Delta, 0.0411 (inactive); in assay [14] it was -0.0308 (inactive); in the assay with R275C it was 0.0128 (inactive); with R275C/beta1 it was 0.0311 (inactive); in the assay on R275C/beta2Delta, 0.0197 (inactive).

In the case of `CCCCc1oc2ccccc2c1C(=O)c1cc(I)c(OCCN(CC)CC)c(I)c1`, the nuclear beta-catenin stimulation is 71.4% (active) in assay [1] (at 10 µM) and 0.8% in assay [1] (stimulation, at 2 µM). In addition, in assay [2], the insulin secretion stimulation was 0.6% (inactive). Further, the viability decrease in [3] is 103% (active). In addition, the tube area decrease in assay [4] is 110% (active). In [5], the GLP1 secretion stimulation was 3.9% (inactive). The inhibition of viability in assay [6] is 102% (active). The viability decrease (inhibition) in [7] is 129% (active); in assay [8], 105% (active). In addition, in assay [9], the inhibition was 7.85% (inactive). Besides, the red/green cell ratio (normalised) in assay [15] was 1.08 (inactive). Moreover, the normalised cell number was 1.02 in assay [15] (setting [18]) and 1.1 in assay [15] (setting [19]). For the same compound, the z-score in [11] (setting [16]) was -0.425 (inactive) and -1.46 (inactive) and 0.238 (inactive); in assay [11] (setting [17]), 0.341 and -0.317 and -0.0304. In assay [12], the remaining NAD is 10 nM (inactive). Moreover, in assay [13], the luciferase signal is 44 AU (inactive).

As to `COc1ccc2c(c1)c(CC(=O)O)c(C)n2C(=O)c1ccc(Cl)cc1`, the nuclear beta-catenin stimulation in assay [1] (at 10 µM) is 0.6% (inactive); in assay [1] (stimulation, at 2 µM), 1%. Further, the insulin secretion stimulation in assay [2] was -1% (inactive). The viability decrease in [3] was -52.1% (inactive). The tube area decrease in [4] was -10.5% (inactive). Also, the GLP1 secretion stimulation in [5] is 1.6% (inactive). Also, the inhibition of viability in assay [6] is 0.43% (inactive). Besides, the values for the viability decrease (inhibition) in assay [7] and in [8] were 10.6% (inactive) and 3.4% (inactive), respectively. In addition, in [9], the inhibition is -5.45% (inactive). In assay [15], the red/green cell ratio (normalised) was 1.02 (inactive). For the same compound, the normalised cell number in assay [15] (setting [18]) amounted to 0.91; in [15] (setting [19]) it was 0.93. Further, the z-score was -0.268 (inactive) and 0.659 (inactive) and 0.23 (inactive) in assay [11] (setting [16]); -0.036 and -0.235 and -0.118 in assay [11] (setting [17]). The remaining NAD in [12] was 10 nM (inactive). Besides, the luciferase signal in [13] was 36 AU (inactive). For the same compound, the log fold change Tl+ flux in the assay on F380Y is 0.0847 (inactive); in the assay on F380Y/beta2Delta, 0.11 (active); in [14], 0.0683 (inactive); in the assay on R275C it was 0.074 (inactive); in the assay with R275C/beta1, 0.196 (active); with R275C/beta2Delta it was 0.128 (active).

Values taken from PubChem BioAssay.
